PubChem BioAssay (NCI)
Several values for one entry are separate records, joined by “and”; a condition that tells them apart may be missing. Equal entries are not always repeated. Compounds without any hit were thinned out: in the full panel of roughly 79,000, 15% have a hit. Some structures have more than one record in an assay (separate samples or runs), and their calls can disagree. Activity calls are given as the source filed them. Cut-off read from the data, not from the text of the source: active = growth inhibition above about 70%; inactive = the rest.

Key:
[1] = NCI Yeast Anticancer Drug Screen. Data for the mec2-1 strain (AID 157); details: S. cerevisiae mec2-1 strain, stronger effect = higher value
Outline: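 Yeast mec2-1 mutant treated with compound. Readout: growth inhibition vs vehicle controls.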

[2] = NCI Yeast Anticancer Drug Screen. Data for the rad14 strain (AID 159);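 note: 0% = growth of vehicle-treated control cultures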; details: S. cerevisiae rad14 strain growth inhibition, stronger effect = higher value
Outline: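 Compound-treated yeast with a defined DNA-repair lesion; growth inhibition normalised to vehicle-treated cultures.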

[3] = NCI Yeast Anticancer Drug Screen. Data for the sgs1 mgt1 strain (AID 161);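 note: 0% = growth of cultures given vehicle only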; details: S. cerevisiae sgs1 mgt1 strain, stronger effect = higher value
Outline: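 Test agents were incubated with a DNA-repair-mutant yeast strain. Growth was then read and compared against vehicle-treated controls.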

[4] = NCI Yeast Anticancer Drug Screen. Data for the CLN2oe strain (AID 163);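 note: 0% = growth of vehicle-only control cultures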; details: S. cerevisiae CLN2oe strain, stronger effect = higher value
Outline: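 Read-out: yeast growth inhibition, expressed relative to vehicle-only controls. The strain bears an engineered cell-cycle alteration.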

[5] = NCI Yeast Anticancer Drug Screen. Data for the bub3 strain (AID 167); details: S. cerevisiae bub3 mutant strain, stronger effect = higher value
Outline: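 Growth of a checkpoint-deficient yeast mutant is measured after compound exposure. Values represent inhibition relative to vehicle.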

[6] = NCI Yeast Anticancer Drug Screen. Data for the mlh1 strain (AID 171);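 note: 0% = growth of vehicle-treated control cultures of the same strain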; details: S. cerevisiae mlh1 strain growth inhibition, stronger effect = higher value
Outline: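 Read-out: growth inhibition versus vehicle controls. Strain: engineered yeast with a defined DNA repair or cell cycle defect, compound-treated.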

[7] = NCI Yeast Anticancer Drug Screen. Data for the sgs1 strain (AID 173);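 note: 0% = growth of vehicle-only control cultures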; details: S. cerevisiae sgs1 mutant, stronger effect = higher value
Outline: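 Read-out: yeast growth inhibition relative to vehicle controls, following compound exposure of a strain with a defined DNA repair/cell cycle alteration.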

[8] = NCI Yeast Anticancer Drug Screen. Data for the mlh1 rad18 strain (AID 175); details: S. cerevisiae mlh1 rad18 strain growth inhibition, stronger effect = higher value
Outline: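 Yeast w/ defined DNA-repair lesions; compound exposure; growth vs vehicle controls → % inhibition.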

[9] = NCI Yeast Anticancer Drug Screen. Data for the rad18 strain (AID 177); details: S. cerevisiae rad18 mutant growth inhibition, stronger effect = higher value
Outline: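 Readout: growth inhibition vs vehicle controls. Cells: genetically altered yeast strain, DNA repair defect.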

[10] = NCI Yeast Anticancer Drug Screen. Data for the rad52 strain (AID 147);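 note: 0% = growth of vehicle-treated control cultures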; details: S. cerevisiae rad52 mutant growth inhibition, stronger effect = higher value
Outline: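 Read-out: growth inhibition versus vehicle-treated controls. Cells were a DNA repair-deficient yeast strain treated with compounds.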

[11] = NCI Yeast Anticancer Drug Screen. Data for the wt1 strain (AID 149);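 note: 0% = growth of vehicle-treated wt1 cultures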; details: S. cerevisiae wt1 strain (SPY 50644) growth inhibition, stronger effect = higher value
Outline: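 Readout: yeast growth inhibition, normalised to vehicle controls, in the wt1 strain exposed to test compounds.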

[12] = NCI Yeast Anticancer Drug Screen. Data for the rad50EPP+ strain (AID 151);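 note: 0% = growth of vehicle-treated control cultures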; details: S. cerevisiae rad50 mutant strain, stronger effect = higher value
Outline: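 Growth inhibition read against vehicle controls in rad50EPP+ yeast, a strain altered in DNA damage repair, after compound exposure.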

[13] = NCI Yeast Anticancer Drug Screen. Data for the rad50 strain (AID 155);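 note: 0% = growth of vehicle-only cultures of the same strain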; details: S. cerevisiae rad50 strain growth inhibition, stronger effect = higher value
Outline: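 Compounds were tested on a yeast strain with an engineered DNA damage repair alteration; the reported value is growth inhibition normalised to vehicle treatment.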

[14] = NCI Yeast Anticancer Drug Screen. Data for the cln2 rad14 strain (AID 165);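 note: 0% = growth equal to vehicle treated cultures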; details: S. cerevisiae cln2 rad14 strain, stronger effect = higher value
Outline: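 cln2 rad14 yeast strain; compound exposure; growth inhibition read vs vehicle controls.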

[15] = NCI Yeast Anticancer Drug Screen. Data for the wt2 strain (AID 169);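 note: 0% = growth of vehicle-treated yeast cultures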; details: S. cerevisiae wt2 strain growth inhibition, stronger effect = higher value
Outline: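 Read-out: growth inhibition versus vehicle-treated control cultures after compound exposure of the yeast strain.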

[16] = at 5.0 µM (retest, dose inferred, filed as 0.5)
[17] = at 50.0 µM (retest, dose inferred, filed as 5.0)

Measured: growth inhibition

O=[N+]([O-])c1cccc2nc3ccccc3c(NCCc3cccc[n+]3[O-])c12
inactive: [2]; at 1.2 µM 12% | [2]; at 3.7 µM 37% | [4]; at 1.2 µM -11% | [4]; at 3.7 µM -12% | [4]; at 11.0 µM 6% | [4]; at 33.0 µM 35% | [5]; at 1.2 µM -12% | [5]; at 3.7 µM -13% | [5]; [16] 3% | [5]; at 11.0 µM -11% | [5]; at 33.0 µM 17% | [5]; at 50.0 µM 53.2% | [5]; at 100.0 µM 65% | [6]; at 1.2 µM 0% | [6]; at 3.7 µM 3% | [6]; at 11.0 µM 20% | [6]; at 33.0 µM 50% | [7]; at 1.2 µM 43%
active: [1]; at 100.0 µM 98% | [2]; at 11.0 µM 89% | [2]; at 33.0 µM 97% | [2]; at 100.0 µM 99% | [3]; [16] 91% | [3]; [17] 97% | [3]; at 50.0 µM 91.8% | [4]; at 100.0 µM 86% | [5]; [17] 83% | [6]; at 100.0 µM 89% | [7]; at 3.7 µM 75% | [7]; at 11.0 µM 89% | [7]; at 33.0 µM 93% | [7]; at 100.0 µM 96% | [8]; [16] 88% | [8]; [17] 98% | [8]; at 50.0 µM 93.8% | [9]; at 1.2 µM 92% | [9]; at 3.7 µM 94% | [9]; at 11.0 µM 94% | [9]; at 33.0 µM 96% | [9]; at 100.0 µM 96%

CC(C)c1cccc(O)c(=O)c1
inactive: [10]; at 1.2 µM 2% | [10]; at 3.7 µM -3% | [10]; at 11.0 µM 0% | [10]; at 33.0 µM 18% | [11]; at 1.2 µM -1% | [11]; at 3.7 µM -1% | [11]; at 11.0 µM -1% | [11]; at 33.0 µM 38% | [12]; at 1.2 µM 5% | [12]; at 3.7 µM 8% | [12]; at 11.0 µM -20% | [12]; at 33.0 µM 13% | [13]; at 1.2 µM -7% | [13]; at 3.7 µM -9% | [13]; [16] -1% and 2% | [13]; at 11.0 µM -8% | [13]; at 33.0 µM 27% | [1]; at 1.2 µM -1% | [1]; at 3.7 µM 2% | [1]; [16] -43% and 0% | [1]; at 11.0 µM 6% | [1]; at 33.0 µM 47% | [2]; at 1.2 µM 6% | [2]; at 3.7 µM 4% | [2]; at 11.0 µM 9% | [3]; [16] -2% and 9% | [4]; at 1.2 µM 3% | [4]; at 3.7 µM 4% | [4]; at 11.0 µM 2% | [4]; at 33.0 µM 25% | [14]; [16] -4% and 4% | [5]; at 1.2 µM 5% | [5]; at 3.7 µM -2% | [5]; [16] -7% and 0% | [5]; at 11.0 µM -4% | [5]; at 33.0 µM 13% | [6]; at 1.2 µM -6% | [6]; at 3.7 µM -1% | [6]; at 11.0 µM 2% | [6]; at 33.0 µM 46% | [7]; at 1.2 µM -3% | [7]; at 3.7 µM -11% | [7]; at 11.0 µM -1% | [7]; at 33.0 µM 60% | [8]; [16] -3% and 7% | [9]; at 1.2 µM -6% | [9]; at 3.7 µM 1% | [9]; at 11.0 µM 2% | [9]; at 33.0 µM 18%
47% (inactive) and 100% (active): [1]; [17]
52% (inactive) and 99% (active): [13]; [17]
active: [10]; at 100.0 µM 99% | [11]; at 100.0 µM 98% | [12]; at 100.0 µM 98% | [13]; at 50.0 µM 98.5% and 92.5% | [13]; at 100.0 µM 98% | [1]; at 50.0 µM 99% and 94.2% | [1]; at 100.0 µM 98% | [2]; at 33.0 µM 74% | [2]; at 100.0 µM 99% | [3]; at 50.0 µM 93.9% and 93.2% | [4]; at 100.0 µM 98% | [14]; at 50.0 µM 96.3% and 89.7% | [5]; at 50.0 µM 99.3% and 93.2% | [5]; at 100.0 µM 98% | [6]; at 100.0 µM 99% | [7]; at 100.0 µM 98% | [8]; at 50.0 µM 98.4% and 91.7% | [9]; at 100.0 µM 98%
12% (inactive) and 99% (active): [14]; [17]
36% (inactive) and 99% (active): [3]; [17]
18% (inactive) and 99% (active): [5]; [17]
40% (inactive) and 99% (active): [8]; [17]

Cc1c2cc[n+](CCN3CCCCC3)cc2c(C)c2c1[nH]c1ccc(O)cc12
active: [10]; at 11.0 µM 81% | [10]; at 33.0 µM 93% | [10]; at 100.0 µM 98% | [12]; at 33.0 µM 89% | [12]; at 100.0 µM 96% | [13]; at 11.0 µM 74% | [13]; at 33.0 µM 91% | [13]; [17] 97% | [13]; at 50.0 µM 97.8% | [13]; at 100.0 µM 98% | [1]; at 100.0 µM 98% | [2]; at 100.0 µM 93% | [3]; at 50.0 µM 89.2% | [4]; at 100.0 µM 72% | [5]; at 50.0 µM 90.5% | [5]; at 100.0 µM 97% | [15]; at 100.0 µM 96% | [6]; at 100.0 µM 97% | [8]; at 50.0 µM 81.8%
inactive: [10]; at 1.2 µM 19% | [10]; at 3.7 µM 44% | [11]; at 1.2 µM 2% | [11]; at 3.7 µM 2% | [11]; at 11.0 µM 5% | [11]; at 33.0 µM 6% | [11]; at 100.0 µM 29% | [12]; at 1.2 µM 4% | [12]; at 3.7 µM 16% | [12]; at 11.0 µM 62% | [13]; at 1.2 µM 17% | [13]; at 3.7 µM 47% | [13]; [16] 36% | [1]; at 1.2 µM -2% | [1]; at 3.7 µM 3% | [1]; [16] 25% | [1]; at 11.0 µM 5% | [1]; at 33.0 µM 15% | [1]; [17] 4% | [1]; at 50.0 µM 57.5% | [2]; at 1.2 µM 1% | [2]; at 3.7 µM 12% | [2]; at 11.0 µM 1% | [2]; at 33.0 µM 14% | [3]; [16] 2% | [3]; [17] 38% | [4]; at 1.2 µM -3% | [4]; at 3.7 µM -3% | [4]; at 11.0 µM -3% | [4]; at 33.0 µM 4% | [14]; [16] 5% | [14]; [17] 6% | [14]; at 50.0 µM 30.1% | [5]; at 1.2 µM -20% | [5]; at 3.7 µM 5% | [5]; [16] 16% | [5]; at 11.0 µM -4% | [5]; at 33.0 µM -5% | [5]; [17] 28% | [15]; at 1.2 µM 5% | [15]; at 3.7 µM 4% | [15]; at 11.0 µM 5% | [15]; at 33.0 µM 12% | [6]; at 1.2 µM -5% | [6]; at 3.7 µM -4% | [6]; at 11.0 µM 0% | [6]; at 33.0 µM 8% | [8]; [16] 3% | [8]; [17] 25% | [9]; at 1.2 µM -2% | [9]; at 3.7 µM -5% | [9]; at 11.0 µM -4% | [9]; at 33.0 µM -4% | [9]; at 100.0 µM 41%
